Screens: PubChem BioAssay, National Center for Advancing Translational Sciences (NCATS)
Most compounds without a hit are left out; they make up all but 7.3% or so of the library.
Tau fluor cs – Counterscreen qHTS for Inhibitors of Tau Fibril Formation, Fluorescence Polarization. AID 1463, 2008. Potency, µM (doses to about 57.7 µM), inactives show at the highest dose activity change, negative = decrease. hit rate 0.93% among 280,000. tau K18 P301L Alexa594 fluorescence, heparin fibrillization; note: nearly all actives have a fitted effect of over 55% in size
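Human K18 P301L tau (15 uM unlabeled plus 0.24 uM Alexa 594-labeled, final) in 100 mM sodium acetate pH 7 was mixed with compound and 20 uM heparin and incubated 6 hr at 37 C.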
RORg inh – qHTS for inhibitors of ROR gamma transcriptional activity | Nuclear receptor ROR-gamma (Mus musculus), P51450 | Drosophila S2 Gal4-RORgamma UAS-luciferase reporter, 20 h | Potency, µM (doses to about 53.6 µM), for the others: at the highest dose activity change, negative = inhibition, most hits filed as inhibitors | hit rate 5.4% among 310,000; note: nearly all actives have a fitted effect of over 60% in size
Target sequence (P51450 whole entry, looked up, the tested form may be a part): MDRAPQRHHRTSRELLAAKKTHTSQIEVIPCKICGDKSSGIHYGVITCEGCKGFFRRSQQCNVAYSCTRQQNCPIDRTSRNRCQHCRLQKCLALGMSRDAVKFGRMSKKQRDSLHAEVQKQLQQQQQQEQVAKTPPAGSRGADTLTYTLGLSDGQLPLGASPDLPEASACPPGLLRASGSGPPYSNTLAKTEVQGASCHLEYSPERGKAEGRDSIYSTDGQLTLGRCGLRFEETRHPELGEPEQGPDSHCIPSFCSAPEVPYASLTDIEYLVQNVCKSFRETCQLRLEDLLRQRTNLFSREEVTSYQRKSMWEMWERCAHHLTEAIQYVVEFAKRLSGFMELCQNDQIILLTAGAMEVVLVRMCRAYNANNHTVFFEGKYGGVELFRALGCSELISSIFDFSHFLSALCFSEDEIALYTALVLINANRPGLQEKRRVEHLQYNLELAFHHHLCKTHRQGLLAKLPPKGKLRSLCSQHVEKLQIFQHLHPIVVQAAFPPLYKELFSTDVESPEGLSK
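Drosophila S2 cells stably expressing Gal4-DBD/mouse RORγ fusion under metallothionein promoter plus UAS-luciferase; compound 1 h, then 700 uM CuSO4 induction for 20 h at ambient temperature; inhibition read as reduced luminescence.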
Tau fibril ThT – qHTS for Inhibitors of Tau Fibril Formation, Thioflavin T Binding | recombinant tau K18 P301L (four-repeat tau fragment), heparin-induced fibrillization, ThT fluorescence | Potency, µM (titrated, usually from 57.4 µM), for inactives: top-dose activity, negative = inhibition, usual class: inhibitors | hit rate 2.1% among 270,000 | AID 1460, 2008; note: nearly all actives have a fitted effect of over 55% in size
Target sequence (P10636 561-689 P618L limits assumed): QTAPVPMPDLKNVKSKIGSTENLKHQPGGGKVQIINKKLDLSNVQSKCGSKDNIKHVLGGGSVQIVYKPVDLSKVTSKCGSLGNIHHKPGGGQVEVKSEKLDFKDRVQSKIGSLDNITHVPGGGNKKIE
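Recombinant human tau K18 fragment […] carrying P301L, 15 uM unlabeled plus 0.24 uM Alexa 594-labeled, was fibrillized with 20 uM heparin in 100 mM sodium acetate pH 7 for 6 hr at 37 C; 30 uM ThT fluorescence read after 1 hr.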
Gal4-VP16 FLuc – VP16 counterscreen qHTS for inhibitors of ROR gamma transcriptional activity; Drosophila S2 Gal4-VP16 UAS-luciferase, luminescence, 20 h; Potency, µM (highest dose often 53.6 µM), for inactives: top-dose activity, negative = inhibition, most hits filed as inhibitors; hit rate 3.5% among 310,000; AID 2546, 2010;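 note: Gal4-VP16 expression switched on by copper sulfate through the metallothionein promoter; nearly all actives have a fitted effect of over 50% in size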
Tau fibril FP – qHTS for Inhibitors of Tau Fibril Formation, Fluorescence Polarization; Microtubule-associated protein tau (Homo sapiens), P10636; K18 P301L tau heparin fibrillization, Alexa594 FP, 6 h; Potency, µM (highest dose often 57.7 µM), for inactives: at the top dose activity, negative = inhibition, actives largely listed as inhibitors; hit rate 0.39% among 280,000; AID 1468, 2008; note: nearly all actives have a fitted effect of over 55% in size
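FP of Alexa 594-tau after heparin (20 uM) induction. Substrate: human K18 P301L, 15 uM unlabeled, 0.24 uM labeled. Buffer 100 mM sodium acetate pH 7. 6 hr, 37 C.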
The depositor's hits bear a star; ? = inconclusive; . = not tested or not shown; [ ] = another dose, or the depositor's remark. Calls come from the whole dose curve; as a rule, active = well fitted curve in the direction sought with a large enough effect; inconclusive = small, poorly fitted or top-dose-only effect, or another doubt; inactive = no such curve, though single readings can be large; an effect the other way counts as inactive or inconclusive. % is set by controls: 0 for no effect and ±100 for the full control effect; potency is the fitted concentration of half-maximal effect.

SMILES	Tau fluor cs	RORg inh	Tau fibril ThT	Gal4-VP16 FLuc	Tau fibril FP
CCOc1ccccc1NCc1nnc2n1CCCCC2	-5.1%	.	-7.5%	.	0.0%
Cc1ccc2oc(-c3ccc(Cl)c(NC(=O)c4ccc(-c5ccccc5[N+](=O)[O-])o4)c3)nc2c1	-14.3%	.	-15.5%	.	-7.9%
Cc1nc(N)sc1-c1csc(Nc2ccccc2)n1	25.1µM*[quencher]	26.7%	11.2µM*	?	?
Cc1nc(-c2ccccc2)sc1C(=O)O	-2.3%	-32.9%	3.0%	-16.9%	0.9%
C=CCn1c(N/N=C/c2ccc(O)cc2)nc2ccccc2c1=O	15.8µM*[quencher]	?	-16.6%	-15.3%	?
CCn1c(-c2ccc(N(C)C)cc2)nc2ccccc21	-15.1%	6.31µM*	?	?	9.7%
CSc1ccccc1-c1nnc(NC(=O)Cc2ccccc2)o1	.	1µM*	.	2.51µM*	.
CCc1nnc(NC(=O)c2cccc(S(=O)(=O)N(C)c3ccccc3)c2)s1	-0.4%	-15.1%	-6.0%	5.0%	12.8%
Cc1n[nH]c(=O)c2c(NC(=O)CSc3nc4ccccc4c(=O)n3C(C)C)oc(C)c12	.	-21.3%	.	-1.3%	.
O=C(NC(=S)NNC(=O)c1ccccc1[N+](=O)[O-])c1ccc(Br)cc1	.	6.31µM*	.	6.31µM*	.
Cc1cc(C)c(-n2c(SCCS(=O)(=O)c3ccc(F)cc3)n[nH]c2=O)c(C)c1	4.9%	-16.1%	-1.8%	2.6%	13.8%
CCOC(=O)CSc1nc2cc(OC)ccc2cc1C#N	?	?	5.01µM*	-0.1%	10.4%
O=C(/C=C/c1ccc([N+](=O)[O-])s1)N1CCCC1	-17.2%	6.31µM*	?	12.6µM*	-14.0%
S=c1[nH]nc(CSc2nc3ccccc3s2)o1	-6.3%	14.1µM*	-15.0%	?	-7.0%
COc1ccc(-c2cc3cccc(OC)c3oc2=O)cc1	.	10µM*	.	?	.
COc1cc(/C=N\NC(=O)CC#N)ccc1OC/C=C/c1ccccc1	.	-128.3%	.	?	.
CCOc1ccc(C(=O)OCc2cc(=O)n3cc(C)sc3n2)cc1	-8.5%	.	-9.4%	.	-5.3%
COc1ccc(-c2nc(C)c(CCNC(=O)C(=O)Nc3cc(C)cc(C)c3)s2)cc1OC	-5.7%	.	?	.	1.0%
CC1(C)CC(=O)C2=C(C1)OC1=C(C(=O)CC(C)(C)C1)C2c1ccc(O)cc1O	1.9%	3.16µM*	?	6.31µM*	10.6%
CCOc1ccc(CC(=O)NCCS(=O)(=O)N2CCN(c3ccccc3OC)CC2)cc1	1.6%	.	-1.5%	.	5.2%
CCN(CC(=O)NCCCN1CCOCC1)S(=O)(=O)c1ccc(Cl)cc1	.	-3.7%	.	8.0%	.
O=C(NN1C(=O)C2C(C1=O)C1C=CC2C12CC2)c1cccnc1 (centres undefined)	-1.7%	-9.7%	-1.4%	-10.1%	-6.9%
CCCCCCCc1cc2ccccc2c(=O)o1	-11.3%	24.6%	-2.1%	-11.4%	?
COc1ccc(N2C3=C(CC4=C2CC(C)(C)CC4=O)C(=O)CC(C)(C)C3)cc1	-21.5%	5.4%	20µM*	-1.3%	?
COc1ccccc1OCC(=O)Nc1cc(Cl)ccc1Oc1ccccc1	-19.9%	?	-7.6%	-17.5%	-8.5%
SMILES	Tau fluor cs	RORg inh	Tau fibril ThT	Gal4-VP16 FLuc	Tau fibril FP
O=C(O)c1cc(-c2ccc(/C=N/Nc3ccc(Cl)cc3)o2)ccc1Cl	11.2µM*[quencher]	?	8.91µM*	-5.0%	2.4%
Cc1ccc(OCCOC(=O)c2c(-c3ccccc3)noc2C)cc1	.	?	.	1.7%	.
CCCc1ccc(-c2cc(C(=O)NN3CCOCC3)c3ccccc3n2)cc1	-1.3%	-11.2%	3.8%	-16.7%	11.0%
N#Cc1ccccc1OCC(=O)NCC(c1cccs1)N1CCOCC1 (centres undefined)	.	-9.7%	.	2.4%	.
O=c1[nH]cnc2scc(-c3ccccc3)c12	-9.8%	27.7%	-6.4%	6.4%	0.2%
Cc1cc(N2CCCCC2)nc2ccc(NC(=O)/C=C/c3ccccc3OC(C)C)cc12	7.08µM*[quencher]	.	?	.	13.0%
Cc1onc(-c2ccccc2)c1C(=O)N/N=C(\N)COc1ccc(Cl)cc1	-18.7%	1µM*	-19.0%	1.26µM*	1.0%
CCn1c(C)nc2cc(NC(=O)Nc3cccc(C(C)=O)c3)ccc21	.	15.8µM*	.	14.1µM*	.
COc1ccccc1NC(=O)CC(=O)CSc1nnc(-c2ccc(C)cc2)n1-c1ccccc1	-6.4%	7.08µM*	-12.4%	10µM*	1.6%
Cc1ccc(C(=O)N/N=C/c2cc(Br)ccc2O)cn1	.	2.51µM*	.	1.12µM*	.
COc1cc2[nH]c(=S)n(Cc3ccc(C)cc3)c(=O)c2cc1OC	-25.5%	1.78µM*	?	3.16µM*	?
CCOC(=O)N1CCN(C2CCCN(C(=O)c3cccc(N(C)C)c3)C2)CC1 (centres undefined)	.	-11.2%	.	9.0%	.
CC(=O)Oc1ccc(-c2csc(Nc3cccc(C)n3)n2)cc1	.	3.16µM*	.	10µM*	.
CCN1CCN(c2cc(C)c3cc(NC(=O)c4cc(OC)cc(OC)c4)ccc3n2)CC1	15.8µM*[quencher]	-38.1%	?	-1.1%	9.9%
Cc1cccc(Cn2c(=O)oc3ccc(C)cc32)c1	.	-6.3%	.	-14.4%	.
COc1cc(OC)c(NC(=O)CCc2c(C)nc3c4c(C)cc(C)nc4nn3c2C)cc1Cl	-24.2%	.	?	.	-2.7%
COc1ccc(CNC(=O)C2CCN(S(=O)(=O)c3ccc4c(c3)CCCN4C(C)=O)CC2)cc1	-5.8%	.	1.3%	.	-1.1%
S=C1Cc2ccccc2N1	8.91µM*[quencher]	?	0.708µM*	-92.2%	?
Cc1cccc(NC(=S)NNC(=O)COc2ccc(Cl)cc2Cl)c1	?	4.47µM*	?	2.82µM*	-3.3%
COc1ccc(NS(=O)(=O)c2ccc3[nH]c4c(c3c2)CCCC4)c(OC)c1	15.8µM*[quencher]	.	-6.5%	.	14.7%
CCNC(=S)N/N=C/c1cc(C)n(-c2ccc(Cl)cc2)c1C	-23.3%	1.41µM*	-15.3%	5.01µM*	5.8%
Cc1c(C(=O)NCc2ccccc2Br)oc2c1-c1[nH]ncc1CC2	2.7%	.	-5.6%	.	-2.8%
CC(=O)OCC1=C(C(=O)O)N2C(=O)C(NC(=O)Cc3cccs3)C2SC1 (centres undefined)	-30.3%	4.3%	20µM*	15.2%	?
